Measured values: PubChem BioAssay (EPA / NIEHS)
Results filed as inconclusive are left out. Activity calls are given as the source filed them. The calls were made as follows: active = hit-call score of the fitted dose curve at least 0.9, where 1 is the maximum; inconclusive = response in the unintended direction; inactive = score below 0.9.

biological target: Retinoic acid receptor RXR-alpha (Homo sapiens) (UniProt P19793); assay: ATG_RXRa_TRANS: Attagene TRANS-FACTORIAL HepG2 Assay for human Retinoid X Receptor alpha (RXRa) (AID 2283012)
Sequence (P19793 whole entry, looked up, the tested form may be a part): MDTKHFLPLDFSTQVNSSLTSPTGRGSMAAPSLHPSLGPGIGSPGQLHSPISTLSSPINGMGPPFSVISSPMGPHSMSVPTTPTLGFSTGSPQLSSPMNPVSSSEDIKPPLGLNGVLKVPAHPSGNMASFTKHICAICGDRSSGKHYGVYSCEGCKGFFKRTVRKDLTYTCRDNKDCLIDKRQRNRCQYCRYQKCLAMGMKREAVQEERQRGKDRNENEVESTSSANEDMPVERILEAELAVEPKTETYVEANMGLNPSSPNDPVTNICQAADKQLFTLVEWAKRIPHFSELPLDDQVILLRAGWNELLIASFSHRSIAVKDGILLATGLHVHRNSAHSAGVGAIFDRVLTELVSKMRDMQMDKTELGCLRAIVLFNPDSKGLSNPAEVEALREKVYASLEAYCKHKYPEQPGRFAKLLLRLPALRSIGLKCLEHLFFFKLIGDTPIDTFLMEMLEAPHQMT
Summary of the method: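 HepG2 cells transiently transfected with multiplexed GAL4-UAS reporter units and chimeric NR-GAL4 fusions, dosed 24 h. Reporter mRNA measured by RT-PCR, FAM labelling, HpaI digestion and capillary electrophoresis; gain-of-signal fitted relative to DMSO baseline.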

**Q.** For `O=C1CCCCCCCCCCCCCC1`, which AC50 is on record?
**A.** Its AC50 is 26.5 µM (active).

**Q.** Which outcome does the source give for `O=S(=O)(O)c1cccc2ccccc12` here?
**A.** Its outcome is “inactive”.

**Q.** With `C/C=C(\C)C(=O)OCC/C=C\CC` as the molecule, how does the outcome read?
**A.** Its outcome is “inactive”.

**Q.** For `CCO[Si](CCCN)(OCC)OCC`, which outcome is on record?
**A.** The outcome was “inactive”.

**Q.** For `CCC(=O)OCc1ccc(OC)cc1`, which outcome is on record?
**A.** The outcome was “inactive”.

**Q.** `C=C1CC[C@H]2C[C@@H]1C2(C)C` was tested. Which outcome did it give?
**A.** The outcome was “inactive”.

**Q.** `CCCCCC1CCCC(=O)O1` (stereo not given) was tested. Which outcome did it give?
**A.** Its outcome is “inactive”.

**Q.** Which outcome does the source give for `COC(=O)[C@]1(C)CCC[C@@]2(C)[C@H]1CC=C1C=C(C(C)C)CC[C@@H]12` here?
**A.** The outcome was “inactive”.

**Q.** For `Cc1cc(-n2nc3ccc(Cl)cc3n2)c(O)c(C(C)(C)C)c1`, which outcome is on record?
**A.** The outcome was “inactive”.

**Q.** How did the outcome turn out when `CC(C)(C)NC(=O)[C@@H]1CN(Cc2cccnc2)CCN1C[C@@H](O)C[C@@H](Cc1ccccc1)C(=O)N[C@H]1c2ccccc2C[C@H]1O` was run?
**A.** Its outcome is “inactive”.

**Q.** For `Oc1cccc2ccccc12`, which outcome is on record?
**A.** Its outcome is “inactive”.

**Q.** How did the outcome turn out when `Oc1ccc(Oc2ccccc2)cc1` was run?
**A.** The outcome was “inactive”.

**Q.** For `c1ccc2c(c1)Oc1ccccc1S2`, which outcome is on record?
**A.** The outcome was “inactive”.

biological target: human Retinoid X Receptor beta (RXRb), RXRB (gene 6257) (UniProt P28702); assay: ATG_RXRb_TRANS: Attagene TRANS-FACTORIAL HepG2 Assay for human Retinoid X Receptor beta (RXRb) (AID 2283013)
Sequence (P28702 whole entry, looked up, the tested form may be a part): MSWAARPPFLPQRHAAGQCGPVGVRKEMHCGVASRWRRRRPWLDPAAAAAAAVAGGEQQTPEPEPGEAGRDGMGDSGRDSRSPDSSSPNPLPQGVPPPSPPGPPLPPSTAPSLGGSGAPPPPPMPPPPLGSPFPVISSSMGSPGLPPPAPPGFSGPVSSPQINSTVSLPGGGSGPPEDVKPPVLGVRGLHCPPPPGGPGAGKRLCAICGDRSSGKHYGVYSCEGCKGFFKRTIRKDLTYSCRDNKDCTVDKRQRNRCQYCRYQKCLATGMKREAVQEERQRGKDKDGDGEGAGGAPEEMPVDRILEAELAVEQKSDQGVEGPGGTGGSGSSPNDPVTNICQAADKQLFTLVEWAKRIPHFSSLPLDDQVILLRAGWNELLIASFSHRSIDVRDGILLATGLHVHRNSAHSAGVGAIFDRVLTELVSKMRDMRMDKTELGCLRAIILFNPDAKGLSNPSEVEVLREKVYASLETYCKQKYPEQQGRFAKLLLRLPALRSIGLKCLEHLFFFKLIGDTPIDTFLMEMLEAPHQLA
Summary of the method: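 HepG2 cells transiently transfected with multiplexed reporter units driven by GAL4-UAS and exogenous chimeric NR-Gal4 proteins; treated 24 h. Reporter mRNA measured by RT-PCR, 6-FAM labelling and capillary electrophoresis; gain-of-signal fitted versus DMSO baseline.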

**Q.** Which outcome does the source give for `CNC(=C[N+](=O)[O-])NCCSCc1csc(CN(C)C)n1` here?
**A.** Its outcome is “inactive”.

**Q.** Which AC50 does the source give for `O=C1CCCCCCCCCCCCCC1` here?
**A.** The AC50 was 13 µM (active).

**Q.** For `CCCC(=O)OC/C=C(\C)CCC=C(C)C`, which outcome is on record?
**A.** The outcome was “inactive”.

**Q.** With `CCCCCCC(O)CCCCCCCCCCC(=O)OC` (stereo not given) as the molecule, how does the AC50 read?
**A.** The AC50 was 53.5 µM (active).

**Q.** With `C/C=C(\C)C(=O)OCC/C=C\CC` as the molecule, how does the outcome read?
**A.** The outcome was “inactive”.

**Q.** How did the outcome turn out when `C=CCOCC(CC)(CO)COCC=C` was run?
**A.** Its outcome is “inactive”.

**Q.** With `CCCCCCC1CCC(=O)O1` (stereo not given) as the molecule, how does the outcome read?
**A.** The outcome was “inactive”.

**Q.** For `CCC(=O)OCc1ccc(OC)cc1`, which outcome is on record?
**A.** The outcome was “inactive”.

**Q.** With `CCc1cc(C(N)=S)ccn1` as the molecule, how does the outcome read?
**A.** The outcome was “inactive”.

**Q.** Which outcome does the source give for `COc1cccc(OC)c1C(=O)O` here?
**A.** The outcome was “inactive”.

**Q.** For `CCCCCC1CCCC(=O)O1` (stereo not given), which outcome is on record?
**A.** Its outcome is “inactive”.

**Q.** How did the outcome turn out when `COC(=O)[C@]1(C)CCC[C@@]2(C)[C@H]1CC=C1C=C(C(C)C)CC[C@@H]12` was run?
**A.** The outcome was “inactive”.

**Q.** For `O=C(OCc1ccccc1)c1ccccc1`, which outcome is on record?
**A.** Its outcome is “inactive”.

**Q.** With `NC(=O)c1ccc(N)cc1` as the molecule, how does the outcome read?
**A.** The outcome was “inactive”.

**Q.** Which outcome does the source give for `CC(C)=CCOC(=O)c1ccccc1` here?
**A.** Its outcome is “inactive”.

**Q.** `CC(C)(C)NC(=O)[C@@H]1CN(Cc2cccnc2)CCN1C[C@@H](O)C[C@@H](Cc1ccccc1)C(=O)N[C@H]1c2ccccc2C[C@H]1O` was tested. Which outcome did it give?
**A.** The outcome was “inactive”.

**Q.** `Oc1cccc2ccccc12` was tested. Which outcome did it give?
**A.** The outcome was “inactive”.

**Q.** How did the outcome turn out when `C=CN1CCCCCC1=O` was run?
**A.** The outcome was “inactive”.

**Q.** With `Oc1ccc(Oc2ccccc2)cc1` as the molecule, how does the AC50 read?
**A.** Its AC50 is 59.2 µM (active).

**Q.** With `CN(C)c1ccc(C(c2ccccc2)c2ccc(N(C)C)cc2)cc1` as the molecule, how does the outcome read?
**A.** Its outcome is “inactive”.

**Q.** For `c1ccc2c(c1)Oc1ccccc1S2`, which outcome is on record?
**A.** The outcome was “inactive”.

**Q.** How did the AC50 turn out when `CCCCCC[C@@H](O)C/C=C\CCCCCCCC(=O)O` was run?
**A.** Its AC50 is 30.9 µM (active).
